High-throughput results as filed in PubChem.
The list is not random: actives were taken first. Their share in the collection is about 21%.
IL-1B inflam inh: inhibitors of inflammasome signaling (IL-1 beta secretion) | THP-1 LPS/ATP IL-1B secretion, AlphaLISA, 16 h; active compounds read low | activity change, % at 57.5 µM | hit rate 4.7% among 360,000; in the data active = activity change below about -50%; inconclusive = mostly about -30% to -49%
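Secreted IL-1B measured by AlphaLISA bead assay after 16 h compound exposure of THP-1 cells; compounds (final up to 57.5 uM) added 1 h before LPS (250 ng/mL) and ATP (1.25 mM) stimulation; lower signal means less secretion.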
RORgamma inh: ROR gamma (mouse) transcription inhibition; Potency, µM (top dose mostly 53.6 µM), actives largely listed as inhibitors; Drosophila S2 Gal4-RORgamma UAS-luciferase reporter, 20 h; hit rate 5.4% among 310,000; AID 2551; P51450; also: nearly all actives have a fitted effect of over 60% in size
Target sequence (P51450 whole entry, looked up, the tested form may be a part): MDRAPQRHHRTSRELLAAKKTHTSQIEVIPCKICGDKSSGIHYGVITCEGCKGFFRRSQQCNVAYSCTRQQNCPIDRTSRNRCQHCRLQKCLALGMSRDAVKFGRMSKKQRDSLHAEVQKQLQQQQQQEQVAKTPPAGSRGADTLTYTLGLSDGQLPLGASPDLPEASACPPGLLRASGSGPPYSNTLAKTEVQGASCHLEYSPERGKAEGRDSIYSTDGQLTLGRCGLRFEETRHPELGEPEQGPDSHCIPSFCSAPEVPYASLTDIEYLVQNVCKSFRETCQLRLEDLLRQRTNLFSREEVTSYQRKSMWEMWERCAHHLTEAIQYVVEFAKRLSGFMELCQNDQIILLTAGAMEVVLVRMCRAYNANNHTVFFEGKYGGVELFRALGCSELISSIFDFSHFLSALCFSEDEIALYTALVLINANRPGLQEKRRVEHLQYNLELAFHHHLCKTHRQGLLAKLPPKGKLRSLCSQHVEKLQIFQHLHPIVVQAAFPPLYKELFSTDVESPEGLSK
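Read-out: Photinus luciferase luminescence; inhibitors lower reporter signal. Insect Schneider cells with Gal4-ROR gamma fusion under metallothionein promoter, UAS reporter; 700 uM final copper sulfate induction, 20 hr, ambient temperature.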
VP16 counter: Gal4-VP16 reporter inhibition counter-screen; Drosophila S2 Gal4-VP16 UAS-luciferase, luminescence, 20 h; Potency, µM (top dose mostly 53.6 µM), hits mostly inhibitors; hit rate 3.5% among 310,000; AID 2546;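 also: Gal4-VP16 expression switched on by copper sulfate through the metallothionein promoter; nearly all actives have a fitted effect of over 50% in size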
DT40 TDP1 no CPT: qHTS for Inhibitors of human tyrosyl-DNA phosphodiesterase 1 (TDP1): qHTS in cells in absence of CPT; DT40 Tdp1-/- hTDP1 cells, no CPT, ATP luminescence, 48 h; Potency, µM (titrated, usually from 46.2 µM), most hits filed as inhibitors; hit rate 15% among 420,000; AID 686978, 2013; also: nearly all actives have a fitted effect of over 55% in size
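Readout: luminescence from CellTiter-Glo after 30 min in the dark at RT. Cells: DT40 Tdp1-/- with stable hTDP1, 400/well. Exposure: compounds alone, ≥48 hr, 37 °C.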
TDP1 cell CPT: growth inhibition of DT40 Tdp1-/-;hTDP1 cells with camptothecin (screen for TDP1 inhibitors); chicken DT40 Tdp1-/-;hTDP1 cells + 20 nM CPT, ATP luminescence, 48 h; Potency, µM (highest dose often 46.2 µM), hits mostly inhibitors; hit rate 12% among 420,000; AID 686979; also: nearly all actives have a fitted effect of over 55% in size
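Chicken DT40 Tdp1-/- cells complemented with human TDP1, 400 cells/well, exposed to compounds plus 20 nM camptothecin for at least 48 h at 37 C; viability read as ATP content by CellTiter-Glo luminescence.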
ELG1 repair inh: inhibitors of ELG1-dependent DNA repair in HEK293T cells; HEK293T ELG1-luciferase reporter, luminescence, 16 h; DNA damage induced by 5-fluorouridine; Potency, µM (series often up to 46.1 µM), hits mostly inhibitors; hit rate 2.3% among 330,000; also: nearly all actives have a fitted effect of over 55% in size
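In this reporter screen, reduction of luminescence relative to DMSO vehicle indicated activity. Compounds and 5-fluorouridine were added together to 2,000 cells per well, incubated for 16 hr at 37 °C, then developed with ONE-Glo.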
Numbers stand for hits; i = inactive; ? = inconclusive; nt = no result shown. Unless noted, calls follow the shape of the dose curve; as a rule, active = well fitted curve in the direction sought with a large enough effect; inconclusive = small, poorly fitted or top-dose-only effect, or another doubt; inactive = no such curve, though single readings can be large; an effect the other way counts as inactive or inconclusive.

SMILES | IL-1B inflam inh | RORgamma inh | VP16 counter | DT40 TDP1 no CPT | TDP1 cell CPT | ELG1 repair inh
CCCCc1ccc(NS(=O)(=O)c2cc3c4c(c2)CC(=O)N4CCC3)cc1 | nt | nt | nt | 11.6µM | 14.6µM | nt
Cc1cc2nc(N3C(=O)CNC3=S)sc2cc1C | -97 | 1µM | 3.2µM | 5.8µM | ? | ?
Cc1ccc(C(=O)NC(=S)NNS(=O)(=O)c2ccccc2)cc1 | i | 3.2µM | 14µM | i | i | i
CCC(CC)=NNC(=O)c1ccccc1OCc1ccc(F)cc1 | i | i | i | i | i | i
COc1ccc2c(c1)c(CC(=O)Nc1nnc(C3CC3)s1)c(C)n2C(=O)c1ccc(Cl)cc1 | i | i | i | 8.2µM | 15µM | 5.8µM
Clc1ccc2c(c1)[C@H]1OCC[C@H]1[C@@H](c1ccco1)N2 | i | i | i | ? | i | ?
S=C(NCCCCc1ccccc1)NCc1ccccc1 | i | 16µM | ? | i | i | i
O=C(COc1ccc(CNC[C@H]2O[C@@H](n3ccc(=O)[nH]c3=O)[C@H](O)[C@@H]2O)cc1)Nc1nccs1 | i | nt | nt | i | i | nt
CCOC(=O)N1CCC(NC(=O)c2cc(COc3ccc(F)cc3Cl)on2)CC1 | i | ? | i | i | i | i
CCCc1nc2ccccc2n2c(-c3ccccc3)c3c(=O)n(C)c(=O)n(C)c3c12 | nt | nt | nt | ? | 13µM | nt
Cc1ccc(S(=O)(=O)Nc2ccccc2N(C)S(=O)(=O)c2ccc(C)cc2)cc1 | i | nt | nt | ? | ? | i
COc1cc(OC)c2c(-c3cccc(-c4ccc(O)cc4)c3)cc(=O)oc2c1 | i | i | ? | 16µM | ? | ?
COc1ccc(S(=O)(=O)N(Cc2cccs2)C2CCCC2)cc1 | i | i | i | 12µM | 18µM | i
Cc1ccccc1OCC(=O)OCc1cc(=O)n2nc(C3CCCCC3)sc2n1 | nt | nt | nt | i | i | nt
Cc1cc(C)c(O)c(-c2cc(C(=O)Nc3cccnc3)[nH]n2)c1 | nt | i | i | ? | ? | 20.6µM
COc1cc(OC)c(/C=C/c2nccc3ccccc23)c(OC)c1 | nt | nt | nt | 0.1µM | 0.0708µM | nt
CC(=O)Nc1ccc(C(=O)N2CCCC(n3cc(C(=O)NCC(C)C)nn3)C2)cc1 (stereo unspecified) | nt | nt | nt | i | i | nt
CCCCNC(=S)N1CCN(Cc2ccc3c(c2)OCO3)CC1 | i | i | i | ? | i | i
CN(C)CCSc1nc(-c2ccccc2)nc2c1CCCC2 | -71.5 | i | i | 16.4µM | 11.6µM | i
CCn1ccc(C(=O)Nc2cccc(Cl)c2)n1 | i | i | i | i | i | ?
COc1cc(OC)cc(-c2c(C#Cc3ccsc3)c3cc(-c4ccc5c(c4)OCCO5)ccc3n2C)c1 | i | nt | nt | i | i | i
CC(=O)N1CCN(c2ccc(Oc3ccc([N+](=O)[O-])c(C(F)(F)F)c3)cc2)CC1 | -83 | ? | 7.1µM | 2.9µM | 12µM | i
Cc1ccc(S(=O)(=O)CCC(=O)OCC(=O)NCCc2ccccc2)cc1 | i | nt | nt | i | i | i
O=Cc1c(Sc2ccccc2)nc2ccccn2c1=O | -114 | i | i | 16µM | ? | i
O=C(CSc1nnc(-c2n[nH]c3ccccc23)n1-c1ccccc1)Nc1ccccc1Cl | ? | i | i | ? | ? | 23.1µM
SMILES | IL-1B inflam inh | RORgamma inh | VP16 counter | DT40 TDP1 no CPT | TDP1 cell CPT | ELG1 repair inh
Cc1nnc(NC(=O)CSC2CCCCC2)s1 | i | 22.4µM | i | 5.8µM | 1.84µM | i
COC(C/C=C/C(=O)COCc1ccccc1)OC | -87 | ? | ? | ? | 15µM | i
COc1ccc(S(=O)(=O)N2CCCCC2)cc1NC(=O)CNc1ccccc1C(C)=O | i | nt | nt | ? | 23µM | ?
CC(C)(C)c1ccc(O)c(O)c1 | -81 | ? | ? | ? | 34µM | i
Cc1ccccc1OCCc1c(C)[nH]c(=S)[nH]c1=O | i | ? | i | 0.82µM | 1.5µM | ?
Cc1cc(O)c(C(C)C)cc1N=Cc1ccccc1O | i | i | ? | 4.6µM | 3.7µM | i
CC[C@H](C)[C@H](NC(=O)[C@H](CC(C)C)NC(=O)[C@H](CC(N)=O)NC(=O)[C@@H](NC(=O)[C@@H](N)Cc1ccc(O)cc1)[C@@H](C)CC)C(=O)N[C@@H](Cc1ccc(O)cc1)C(=O)N[C@@H](CCCN=C(N)N)C(=O)N[C@@H](CC(C)C)C(=O)N[C@@H](CCCN=C(N)N)C(=O)N[C@@H](Cc1ccc(O)cc1)C(N)=O | nt | i | i | nt | nt | nt
CC(C)(C)NC(=O)C(c1ccc(I)cc1)N(CCN1CCOCC1)C(=O)CCCNC(=O)c1ccccc1 (stereo unspecified) | nt | i | i | nt | nt | nt
Cc1cccc(C(=O)N/N=C/c2ccncc2)c1 | i | i | i | i | i | ?
CC1=[N+]([O-])C(C)(C)C(c2ccc(Br)cc2)=[N+]1[O-] | i | i | i | i | i | i
CC(=O)c1cccc(NC(=O)C(C)OC(=O)CN2C(=O)NC(C)(C)C2=O)c1 (stereo unspecified) | i | nt | nt | i | i | i
Cc1nc(SCC(=O)Nc2ccc(F)cc2)c(C#N)c(C)c1CC(=O)c1ccc(Br)cc1 | i | i | ? | ? | 16µM | i
Cc1ccc2oc(-c3ccc(C)c(NC(=S)NC(=O)c4cccs4)c3)nc2c1 | i | 7.1µM | 7.1µM | ? | ? | ?
CC(NC(=O)c1cccnc1)C(c1ccccc1)N1CCN(C)CC1 (stereo unspecified) | i | i | i | i | i | i
